Assay outcomes from PubChem BioAssay.
Compounds with a hit are over-represented: about 2.3% of the library has one in this group of screens.
S1P1 agonist: activates the human S1P1 receptor; Sphingosine 1-phosphate receptor 1 (Homo sapiens), P21453; S1P1 agonist cell-based reporter assay; activation, % at 4.5 µM; hit rate 1.5% among 16,000; AID 1044, 2008; in the data active = activation above about 80%
rat GALR2 ag: agonists of rat galanin receptor 2 (GALR2) | cell-based GALR2 agonist screen | activation, % at 10 µM | Galanin receptor type 2 (Rattus norvegicus), O08726 | hit rate 0.5% among 16,000; in the data active = activation above about 15%
TLR4-MyD88 inh: inhibitors of human TLR4-MyD88 binding. Cell-based TLR4-MyD88 binding inhibition assay. inhibition, % at 10 µM. hit rate 0.06% among 16,000; in the data active = inhibition above about 45%
Target sequence (O00206 whole entry, looked up): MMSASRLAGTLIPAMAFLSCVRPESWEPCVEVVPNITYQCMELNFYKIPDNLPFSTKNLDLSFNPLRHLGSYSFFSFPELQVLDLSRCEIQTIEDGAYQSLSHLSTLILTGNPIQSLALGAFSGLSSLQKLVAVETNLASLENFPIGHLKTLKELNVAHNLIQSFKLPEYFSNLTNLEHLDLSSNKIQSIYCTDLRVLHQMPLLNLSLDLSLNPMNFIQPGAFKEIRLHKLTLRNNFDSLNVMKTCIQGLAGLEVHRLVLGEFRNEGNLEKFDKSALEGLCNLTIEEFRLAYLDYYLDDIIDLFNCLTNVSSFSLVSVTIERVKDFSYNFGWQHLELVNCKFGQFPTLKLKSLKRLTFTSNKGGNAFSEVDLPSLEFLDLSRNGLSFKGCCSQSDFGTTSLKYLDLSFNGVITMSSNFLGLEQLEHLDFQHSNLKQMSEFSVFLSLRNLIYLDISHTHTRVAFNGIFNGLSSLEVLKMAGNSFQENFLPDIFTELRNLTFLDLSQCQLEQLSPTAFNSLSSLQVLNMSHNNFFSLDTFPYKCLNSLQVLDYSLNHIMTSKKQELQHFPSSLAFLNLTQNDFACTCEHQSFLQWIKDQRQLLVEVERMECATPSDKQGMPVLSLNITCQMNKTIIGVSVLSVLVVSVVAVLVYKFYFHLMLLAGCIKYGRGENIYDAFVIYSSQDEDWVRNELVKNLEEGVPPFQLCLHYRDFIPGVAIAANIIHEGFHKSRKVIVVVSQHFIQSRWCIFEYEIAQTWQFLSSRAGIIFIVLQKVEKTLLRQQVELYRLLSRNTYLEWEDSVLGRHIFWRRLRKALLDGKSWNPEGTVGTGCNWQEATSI
The depositor's hits bear a star; . = not tested or not shown.

SMILES	S1P1 agonist	rat GALR2 ag	TLR4-MyD88 inh
Nc1ncnc(SCc2nc(-c3ccc(OC(F)(F)F)cc3)no2)n1	3.6	-7.4	1.1
O=C(O)COCC(=O)NC1CCCCNC1=O (centres undefined)	-7.9	-4.7	-3.5
O=c1c2cccc3cccc(sc4cccc5cccc1c54)c32	4.0	-7.8	-6.4
Cc1cc(C(=O)N/N=C/c2[nH]ncc2Br)no1	6.7	-3.5	5.7
O=S(=O)(Nc1cc(C(F)(F)F)ccc1F)c1cc(C(F)(F)F)ccc1Cl	85.5*	-2.6	-9.1
O=S(=O)(Nc1ccc(C(F)(F)F)cc1Cl)c1cc(Br)c(Cl)s1	113.1*	-3.9	-18.4
O=C(O)CSCC(=O)Nc1cccc(F)c1C(=O)O	-4.1	-5.8	-1.9
CC(=O)Nc1ccc(SC(=O)c2cc(C)n(Cc3ccc(C)cc3)n2)cc1	8.2	-8.0	-8.1
N#C/C(=C\Nc1cc(C(F)(F)F)cc(C(F)(F)F)c1)S(=O)(=O)c1ccc(Cl)cc1	86.6*	-9.9	-3.8
O=C(Nc1ccc(-c2cnco2)cc1)c1csc([N+](=O)[O-])c1	104.7*	-1.1	6.3
O=C(O)CC(NC(=O)Cc1cccc2ccccc12)C(=O)O (centres undefined)	20.6	-0.4	1.6
CC(=O)Nc1ccc(NC(=O)c2c(Cl)cccc2Cl)c(C)c1	-1.6	41.2*	-2.6
COc1ccc(S(=O)(=O)N2CCCN(c3c(Cl)cncc3Cl)CC2)cc1OC	16.5	-7.1	-9.4
Nc1nc(-c2ccc3c(c2)OCCCO3)cc(C(F)(F)F)n1	76.5	-5.7	4.1
O=C(NCc1csc2ccc(Cl)cc12)c1ccno1	1.1	-4.8	3.2
COc1ccc(/C=C/c2nc3ccccc3s2)cc1OC	85.3*	-2.6	0.2
Cc1nnsc1C(=O)Nc1ccc(-n2nc(C(F)(F)F)cc2-c2cccs2)cc1	24.1	-7.6	-1.0
O=[N+]([O-])c1ccc(SC2=NCCS2)c([N+](=O)[O-])c1	113.3*	-8.0	-18.9
COc1c2c(c(OC)c3occc13)OC(C(=O)O)CC2=O (centres undefined)	-12.8	-3.4	-4.2
Cc1onc(-c2ccccc2)c1C(=O)Nc1ccc2[nH]ccc2c1	-4.4	-5.3	2.3
N#Cc1ccc(N2CCOCC2)c([N+](=O)[O-])c1	0.1	-1.4	-1.9
CSC1=NCC(=O)N1Cc1cccc(Cl)c1	4.3	-4.1	0.3
O=S(=O)(c1cc(C(F)(F)F)ccn1)c1cccs1	-1.4	-3.2	3.4
N#Cc1cccc(NCCN2CCNC2=O)n1	-5.4	46.8*	-2.7
O=S(=O)(NCc1ccc2c(c1)OCO2)c1ccc(F)c(Cl)c1	-13.6	-7.1	-5.9
SMILES	S1P1 agonist	rat GALR2 ag	TLR4-MyD88 inh
Nc1nc(-c2ccc3c(c2)CCC3)cc(C(F)(F)F)n1	83.0*	-6.4	-2.4
O=C(Nc1ccccc1)O/N=C/c1ccc(-c2ccc(F)cc2F)o1	-1.5	-6.8	-9.4
Cc1ccc(NC(=O)c2c(F)cccc2Cl)cc1NS(C)(=O)=O	6.3	-7.0	3.2
Cc1oc(-c2ccc(Cl)cc2)cc1-c1ccn[nH]1	7.8	-4.2	-4.7
Cc1onc(-c2ccccc2)c1-c1[nH]nc(N)c1C#N	10.6	-4.0	0.1
Cc1cc(C)c2c(N)c(C(N)=O)sc2n1	27.5	-3.0	-0.7
Cn1c(C(F)(F)F)n[nH]c1=S	-17.1	-8.6	-13.7
COc1ccc(/C=C2\CC/C(=C\c3ccc(OC)c(OC)c3)C2=O)cc1OC	2.2	-9.4	-4.4
Cn1cnc([N+](=O)[O-])c1NCCN1CCNC1=O	11.4	-8.4	10.1
CN1CC2CCC1C[C@H](NC(=O)c1ccccc1)C2 (some centres undefined)	-1.2	-8.2	-4.9
O=[N+]([O-])c1ccc(-c2ccc(/C=N/NC(=S)NCC3CCCO3)o2)cc1 (centres undefined)	29.9	-6.4	50.1*
O=C(O)CSCC(=O)Nc1cccc2c1CCCC2	0.5	24.4*	11.0
COc1ccc2[nH]c(=S)[nH]c2c1	-1.4	-2.7	-0.7
S=C(SCc1ncon1)N1CCCC1	83.1*	-9.6	10.1
COc1ccc(Oc2ccc([N+](=O)[O-])c(Oc3ccc(OC)cc3)n2)cc1	88.1*	-5.3	-1.7
NC(N)=N/N=C1\CCc2ccccc21	-19.8	-0.8	8.0
Cc1nn(C(=O)C2CC2)c(C)c1Oc1ccc(Cl)cc1	6.6	-6.9	7.7
O=[N+]([O-])c1c(N2CCOCC2)ccc2nsnc12	-2.1	55.5*	0.6
O=C(Oc1cccc2c1CCC2=O)c1ccccc1	0.2	-8.2	1.2
N#C/C(=C\Nc1cccnc1)S(=O)(=O)c1ccc(Cl)cc1	-13.5	-5.7	7.9
Cc1nnsc1C(=O)Nc1ccc(-n2nc(C(F)(F)F)cc2C(F)(F)F)cc1	98.7*	-10.8	.
CC1CN(C(=O)/C=C/c2cccc3ccccc23)CC(C)O1 (centres undefined)	29.7	-5.0	1.4
